In ChEMBL document CHEMBL1961873, “Compounds: GSK PKIS; Assays: Nanosyn kinase panel” (2012) one finds inhibition data, which are given here for 31 compounds.

Each structure is given as a SMILES string. Where “and” joins values, the source holds several entries; their conditions need not be identical. Identical values can stand only once.

In one assay the target is PAS domain-containing serine/threonine-protein kinase (Homo sapiens) (UniProt Q96RG2). To be noted: at 0.1 µM.
Chain of PAS domain-containing serine/threonine-protein kinase (Homo sapiens) (Q96RG2 whole entry, the tested form may be a part): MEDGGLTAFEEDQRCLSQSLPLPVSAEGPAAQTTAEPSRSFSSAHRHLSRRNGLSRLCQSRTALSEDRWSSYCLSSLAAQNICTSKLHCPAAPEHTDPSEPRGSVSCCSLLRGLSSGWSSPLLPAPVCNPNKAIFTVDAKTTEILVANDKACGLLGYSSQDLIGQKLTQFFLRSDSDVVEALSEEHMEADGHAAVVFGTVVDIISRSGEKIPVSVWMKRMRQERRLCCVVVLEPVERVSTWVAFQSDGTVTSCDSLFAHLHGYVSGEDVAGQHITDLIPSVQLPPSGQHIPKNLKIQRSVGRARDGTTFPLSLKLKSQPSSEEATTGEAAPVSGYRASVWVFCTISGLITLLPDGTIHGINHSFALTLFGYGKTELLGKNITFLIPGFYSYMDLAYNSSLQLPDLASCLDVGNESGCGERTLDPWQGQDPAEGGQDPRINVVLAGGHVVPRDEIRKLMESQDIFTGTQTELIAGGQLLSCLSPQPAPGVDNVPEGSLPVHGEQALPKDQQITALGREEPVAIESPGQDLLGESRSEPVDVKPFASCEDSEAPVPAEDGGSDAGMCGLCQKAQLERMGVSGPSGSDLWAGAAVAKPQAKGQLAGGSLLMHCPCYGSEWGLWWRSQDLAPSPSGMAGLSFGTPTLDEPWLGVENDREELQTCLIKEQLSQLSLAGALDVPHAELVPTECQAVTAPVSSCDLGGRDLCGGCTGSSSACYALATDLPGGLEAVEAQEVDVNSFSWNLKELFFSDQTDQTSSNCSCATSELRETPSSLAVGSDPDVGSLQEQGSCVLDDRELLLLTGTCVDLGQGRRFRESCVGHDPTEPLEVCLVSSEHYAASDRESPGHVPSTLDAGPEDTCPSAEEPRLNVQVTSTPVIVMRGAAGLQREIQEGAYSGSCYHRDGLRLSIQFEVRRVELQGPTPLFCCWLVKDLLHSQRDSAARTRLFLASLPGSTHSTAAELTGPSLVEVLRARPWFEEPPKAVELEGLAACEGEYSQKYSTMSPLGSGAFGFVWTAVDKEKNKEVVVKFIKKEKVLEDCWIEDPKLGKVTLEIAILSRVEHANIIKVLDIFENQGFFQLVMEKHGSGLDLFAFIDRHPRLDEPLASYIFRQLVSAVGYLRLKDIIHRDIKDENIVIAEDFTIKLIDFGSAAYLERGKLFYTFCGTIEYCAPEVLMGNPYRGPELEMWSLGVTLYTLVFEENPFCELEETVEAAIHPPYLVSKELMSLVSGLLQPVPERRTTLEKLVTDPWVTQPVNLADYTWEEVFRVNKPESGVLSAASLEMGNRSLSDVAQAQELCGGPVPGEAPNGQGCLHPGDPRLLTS
For orientation: inhibition means the relative decrease from the control value, in per cent. As to `FC(F)(F)CNc1nccc(-c2cnn3ncccc23)n1`, the inhibition worked out at 1.06%.

As to `CCOc1ccc2c(-c3ccnc(Nc4cc(OC)cc(C(F)(F)F)c4)n3)cnn2n1`, the inhibition came to 0%.

In the case of `CCS(=O)(=O)c1ccc(OC)c(Nc2ncc(-c3cccc(C(C)=O)c3)o2)c1`, the inhibition came to 0.37%.

As to `CS(=O)(=O)CCNCc1ccoc1-c1ccc2ncnc(Nc3ccc(OCc4ccccc4)cc3)c2c1`, the inhibition came out at 1.27%.

As to `NS(=O)(=O)c1cccc(N/C=C2\C(=O)Nc3ccccc32)c1`, the inhibition is -0.26%.

`CCn1c(-c2nonc2N)nc2cncc(C(=O)NCCNC)c21`: the inhibition is 0.06%.

With `CS(=O)(=O)CCNCc1ccc(-c2ccc3ncnc(Nc4ccc(OCc5cccc(C(F)(F)F)c5)cc4)c3c2)o1`, the inhibition is -1.03%.

`COc1cc(N2CCN(C(C)C)CC2)ccc1Nc1nc(Nc2cccc(F)c2C(=O)O)c2cc[nH]c2n1`: the inhibition was determined as 0.65%.

As to `O=C(O[C@H]1CN[C@H](C#Cc2cc3ncnc(Nc4ccc5c(cnn5Cc5ccccc5)c4)c3s2)C1)N1CCOCC1`, the inhibition is 1.66%.

For the compound `CS(=O)(=O)Nc1ccc(-c2cc(-c3ccccc3)cc(C(N)=O)c2N)cc1`, the inhibition is -0.01%.

In the case of `CCS(=O)(=O)c1ccc(OC)c(Nc2ncc(-c3cccc(F)c3)o2)c1`, the inhibition was -0.05%.

As for `O=C1Nc2ccccc2/C1=C1\CCc2cc(O)ccc21`, the inhibition was found to be 0.2%.

Turning to `Cc1ccc(-c2cc3c(NC(=O)C4CC4)ncnc3o2)cc1`, the inhibition is 0.53%.

`CS(=O)(=O)Nc1ccc(-c2ccc3c(NC(=O)C4CC4)n[nH]c3c2)cc1`: the inhibition is 0.49%.

In the case of `Cn1c(-c2nonc2N)nc2cnccc21`, the inhibition came to 0.4%.

`COc1cccc(-n2ncc3c(N/N=C/c4ccc(C(=O)NCCN(C)C)cc4)ncnc32)c1`: the inhibition was 0.59%.

In the case of `O=C(Nc1n[nH]c2nnc(-c3cccnc3)cc12)C1CC1`, the inhibition was 1.31%.

Regarding `COC(=O)Nc1nc2ccc(Oc3ccc(NC(=O)Nc4cc(C(F)(F)F)ccc4F)cc3)cc2s1`, the inhibition was -0.29%.

Consider `NC(=O)c1ccc2c(-c3ccnc(NCCCO)n3)c(-c3ccc(F)cc3)nn2c1`, for which the inhibition came out at 0.06%.

Turning to `NS(=O)(=O)c1ccc(N/N=C2\C(=O)Nc3ccc(C(=O)NCc4ccncc4)cc32)cc1`, the inhibition came out at 0.76%.

`CNC(=O)c1ncccc1Nc1nc(Nc2cc3c(cc2OC)CCCN3C(=O)CN(C)C)nc2[nH]ccc12`: the inhibition amounted to 0.42%.

Turning to `COc1ccccc1-c1cc(/C=C2\C(=O)Nc3ncc(Br)cc32)cc(Br)c1O`, the inhibition was -1.52%.

As to `CN(C)CCNC(=O)Nc1ccc(N(C)c2ccnc(Nc3ccc(CS(C)(=O)=O)cc3)n2)cc1`, the inhibition stood at 1.26%.

As for `CS(=O)(=O)CCNCc1ccc(-c2ccc3ncnc(Nc4ccc(OCc5ccccc5)cc4)c3c2)o1`, the inhibition turned out to be 0.96%.

For the compound `COC(=O)Nc1nc2cc(Oc3ccc(NC(=O)Nc4ccccc4)cc3)ccc2[nH]1`, the inhibition was 0.34%.

For the compound `O=C(O[C@H]1CN[C@H](C#Cc2cc3ncnc(Nc4ccc(OCc5cccc(F)c5)c(Cl)c4)c3s2)C1)N1CCOCC1`, the inhibition was 0.31%.

For the compound `CCCNc1cccc(-n2ncc3c(N/N=C/c4ccncc4)ncnc32)c1`, the inhibition was found to be 1.18%.

For the compound `CC1=C(C(=O)Nc2ccc3[nH]nc(C)c3c2)C(c2ccc(C(F)(F)F)cc2)CC(=O)N1` (configuration not stated), the inhibition was determined as 0.2%.

Turning to `CN1CCC(C(=O)Nc2n[nH]c3nc(-c4ccc(O)cc4)c(Br)cc23)CC1`, the inhibition is 0.12% and 1.36%.

`Cc1cc(O)cc(C)c1/C=C/c1cncc(C(=O)OC(C)(C)C)c1`: the inhibition is -0.08%.

For `CN1CCN(Cc2ccc(-c3cc4ncnc(Nc5ccc(OCc6cccc(F)c6)c(Cl)c5)c4s3)o2)CC1`, the inhibition was 1.09% and -0.73%.

The target is the same in a further assay. Particulars: at 1 µM.
For the compound `FC(F)(F)CNc1nccc(-c2cnn3ncccc23)n1`, the inhibition worked out at 0.79%.

Turning to `CCOc1ccc2c(-c3ccnc(Nc4cc(OC)cc(C(F)(F)F)c4)n3)cnn2n1`, the inhibition worked out at 0.64%.

With `CCS(=O)(=O)c1ccc(OC)c(Nc2ncc(-c3cccc(C(C)=O)c3)o2)c1`, the inhibition was found to be 2.34%.

Regarding `CS(=O)(=O)CCNCc1ccoc1-c1ccc2ncnc(Nc3ccc(OCc4ccccc4)cc3)c2c1`, the inhibition turned out to be 0.16%.

In the case of `NS(=O)(=O)c1cccc(N/C=C2\C(=O)Nc3ccccc32)c1`, the inhibition was -1.04%.

As to `CCn1c(-c2nonc2N)nc2cncc(C(=O)NCCNC)c21`, the inhibition amounted to 3.5%.

Consider `CS(=O)(=O)CCNCc1ccc(-c2ccc3ncnc(Nc4ccc(OCc5cccc(C(F)(F)F)c5)cc4)c3c2)o1`, for which the inhibition is -1.02%.

In the case of `COc1cc(N2CCN(C(C)C)CC2)ccc1Nc1nc(Nc2cccc(F)c2C(=O)O)c2cc[nH]c2n1`, the inhibition stood at 0.52%.

`O=C(O[C@H]1CN[C@H](C#Cc2cc3ncnc(Nc4ccc5c(cnn5Cc5ccccc5)c4)c3s2)C1)N1CCOCC1`: the inhibition stood at 0.95%.

Consider `CS(=O)(=O)Nc1ccc(-c2cc(-c3ccccc3)cc(C(N)=O)c2N)cc1`, for which the inhibition is -0.36%.

As to `CCS(=O)(=O)c1ccc(OC)c(Nc2ncc(-c3cccc(F)c3)o2)c1`, the inhibition is -0.06%.

Regarding `O=C1Nc2ccccc2/C1=C1\CCc2cc(O)ccc21`, the inhibition is -1.25%.

As for `Cc1ccc(-c2cc3c(NC(=O)C4CC4)ncnc3o2)cc1`, the inhibition amounted to 0.26%.

As for `CS(=O)(=O)Nc1ccc(-c2ccc3c(NC(=O)C4CC4)n[nH]c3c2)cc1`, the inhibition is -0.44%.

`Cn1c(-c2nonc2N)nc2cnccc21`: the inhibition was -0.76%.

For the compound `COc1cccc(-n2ncc3c(N/N=C/c4ccc(C(=O)NCCN(C)C)cc4)ncnc32)c1`, the inhibition is -0.48%.

`O=C(Nc1n[nH]c2nnc(-c3cccnc3)cc12)C1CC1`: the inhibition amounted to 0.02%.

Turning to `COC(=O)Nc1nc2ccc(Oc3ccc(NC(=O)Nc4cc(C(F)(F)F)ccc4F)cc3)cc2s1`, the inhibition was -0.57%.

Turning to `NC(=O)c1ccc2c(-c3ccnc(NCCCO)n3)c(-c3ccc(F)cc3)nn2c1`, the inhibition is -1.12%.

On to `NS(=O)(=O)c1ccc(N/N=C2\C(=O)Nc3ccc(C(=O)NCc4ccncc4)cc32)cc1`, for which the inhibition came out at 2.6%.

As to `CNC(=O)c1ncccc1Nc1nc(Nc2cc3c(cc2OC)CCCN3C(=O)CN(C)C)nc2[nH]ccc12`, the inhibition is -3.51%.

Regarding `COc1ccccc1-c1cc(/C=C2\C(=O)Nc3ncc(Br)cc32)cc(Br)c1O`, the inhibition is -3.29%.

As to `CN(C)CCNC(=O)Nc1ccc(N(C)c2ccnc(Nc3ccc(CS(C)(=O)=O)cc3)n2)cc1`, the inhibition was -0.25%.

As for `CS(=O)(=O)CCNCc1ccc(-c2ccc3ncnc(Nc4ccc(OCc5ccccc5)cc4)c3c2)o1`, the inhibition is 0.95%.

For `COC(=O)Nc1nc2cc(Oc3ccc(NC(=O)Nc4ccccc4)cc3)ccc2[nH]1`, the inhibition came out at 1.02%.

In the case of `O=C(O[C@H]1CN[C@H](C#Cc2cc3ncnc(Nc4ccc(OCc5cccc(F)c5)c(Cl)c4)c3s2)C1)N1CCOCC1`, the inhibition stood at 0.78%.

For `CCCNc1cccc(-n2ncc3c(N/N=C/c4ccncc4)ncnc32)c1`, the inhibition was found to be 3.05%.

For the compound `CC1=C(C(=O)Nc2ccc3[nH]nc(C)c3c2)C(c2ccc(C(F)(F)F)cc2)CC(=O)N1` (configuration not stated), the inhibition was -1.78%.

Take `CN1CCC(C(=O)Nc2n[nH]c3nc(-c4ccc(O)cc4)c(Br)cc23)CC1`: the inhibition was 1.4% and -0.48%.

With `Cc1cc(O)cc(C)c1/C=C/c1cncc(C(=O)OC(C)(C)C)c1`, the inhibition amounted to 0.02%.

On to `CN1CCN(Cc2ccc(-c3cc4ncnc(Nc5ccc(OCc6cccc(F)c6)c(Cl)c5)c4s3)o2)CC1`, for which the inhibition is 0.63% and 0.18%.
